Experimental findings from PubChem BioAssay (Tox21) are described below.

SMILES strings stand for the structures. Where “and” joins values, the source holds several entries; their conditions need not be identical. Identical values can stand only once. Results filed as inconclusive are left out. Some compounds were tested as several samples or in several runs, with calls that do not always agree. Calls of active or inactive are those of the source. Unless noted, calls follow the shape of the dose curve; as a rule, active = well fitted curve in the direction sought with a large enough effect in the repeat runs; inconclusive = weak or mixed curves; inactive = no such curve, though single readings can be large; an effect the other way counts as inactive or inconclusive.

Assay [1] is described as follows: qHTS assay to identify small molecule agonists of the peroxisome proliferator-activated receptor delta (PPARd) signaling pathway - cell viability counter screen (AID 743211). Also: nearly all actives have a fitted effect of over 55% in size. Also: potency is read from the fitted curve at half-maximal effect. In short, it runs like this:
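Viability was measured as CellTiter-Glo luminescence (30 min, room temperature) in the same wells as the beta-lactamase readout. GeneBLAzer PPARd UAS-bla HEK293H cells received compound after 5 h plating and were incubated 17 h at 37 C.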
Background: Quantitative high-throughput screening tests each substance at several concentrations.

For assay [2], the target named is Peroxisome proliferator-activated receptor delta (Homo sapiens) (UniProt Q03181). Briefly: qHTS assay to identify small molecule agonists of the peroxisome proliferator-activated receptor delta (PPARd) signaling pathway (AID 743212; calls by dose curve). Put shortly:
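Tox21 library screened in GeneBLAzer PPARd UAS-bla HEK293H cells. After compound treatment at 37 C, a FRET-based beta-lactamase substrate was applied for 2 h and fluorescence recorded.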

Assay [3] is described as follows: qHTS assay to identify small molecule antagonists of the peroxisome proliferator-activated receptor delta (PPARd) signaling pathway - cell viability counter screen (AID 743213). Also: nearly all actives have a fitted effect of over 50% in size. Also: potency is read from the fitted curve at half-maximal effect. Put shortly:
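HEK293H cells with the PPARd UAS-bla reporter, co-treated 17 h at 37 C with compounds and L165041 (300 nM final), were lysed with CellTiter-Glo. Luminescence indicated viable cell content.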

In assay [4] the target is Peroxisome proliferator-activated receptor delta (Homo sapiens) (UniProt Q03181). Briefly: qHTS assay to identify small molecule antagonists of the peroxisome proliferator-activated receptor delta (PPARd) signaling pathway (AID 743215; active = well fitted inhibition curve with a large enough effect in the signal ratio in the repeat runs, not every such curve was filed as active; the % refers to the signal ratio;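 also: cells stimulated with agonist L165041 at 300 nM final during compound exposure; series mostly up to about 62 µM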). Put shortly:
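Screen format: qHTS, antagonist mode. HEK293H PPARd-bla cells received compound and 300 nM L165041 (final), 17 h, 37 C. Beta-lactamase detected via FRET substrate fluorescence, 2 h, room temperature.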

Assay [5] addresses Bile acid receptor (Homo sapiens) (UniProt Q96RI1). Briefly: qHTS assay to identify small molecule antagonists of the farnesoid-X-receptor (FXR) signaling pathway (AID 743217; active = well fitted inhibition curve with a large enough effect in the signal ratio in the repeat runs, not every such curve was filed as active; the % refers to the signal ratio). In short, it runs like this:
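Quantitative HTS, beta-lactamase reporter format: FXR-UAS-bla HEK 293T cells co-treated 16 h at 37 °C with compounds and 50 uM final chenodeoxycholic acid, then read by B/G FRET fluorescence.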

Assay [6] can be described thus: qHTS assay to identify small molecule agonists of the farnesoid-X-receptor (FXR) signaling pathway - cell viability counter screen (AID 743218). Also: nearly all actives have a fitted effect of over 45% in size. Also: potency is read from the fitted curve at half-maximal effect. In short, it runs like this:
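Same-well cytotoxicity check on FXR-UAS-bla HEK 293T cells: 5 h attachment, 16 h compound at 37 C, CellTiter-Glo luminescence read at room temperature after 30 min.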

The target in assay [7] is Bile acid receptor (Homo sapiens) (UniProt Q96RI1). As to the kind of experiment: qHTS assay to identify small molecule agonists of the farnesoid-X-receptor (FXR) signaling pathway (AID 743220; active = well fitted activation curve with a large enough effect in the signal ratio in the repeat runs, not every such curve was filed as active; the % refers to the signal ratio). In short, it runs like this: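 FXR-UAS-bla HEK 293T cells carrying a UAS-driven beta-lactamase reporter were plated for 5 h at 37C/5% CO2, then exposed to DMSO-dissolved Tox21 10K compounds for 16 h at 37C. A LiveBLAzer B/G FRET substrate was loaded for 2 h at room temperature before fluorescence reading.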

A short description of assay [8]: qHTS assay to identify small molecule antagonists of the farnesoid-X-receptor (FXR) signaling pathway - cell viability counter screen (AID 743221; active = well fitted cell-killing curve with a large enough effect in the repeat runs, not every such curve was filed as active; also: nearly all actives have a fitted effect of over 50% in size; also: potency is read from the fitted curve at half-maximal effect). In short, it runs like this: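 Cytotoxicity counter screen run in the FXR-bla reporter wells: HEK 293T cells exposed to compound with 50 uM (final) chenodeoxycholic acid for 16 h, 37 C, then viability measured by CellTiter-Glo luminescence after 30 min, room temperature.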

The target of assay [9] is Vitamin D3 receptor (Homo sapiens) (UniProt P11473). Briefly: qHTS assay to identify small molecule agonists of the vitamin D receptor (VDR) signaling pathway (AID 743222; calls by dose curve). Put shortly:
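Using LiveBLAzer B/G FRET detection, agonism was scored in VDR-bla cells exposed overnight (16 h, 37C) to DMSO-dissolved compounds; substrate incubation was 2 h at room temperature.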

For assay [10] the target is unchanged. Briefly: qHTS assay to identify small molecule antagonists of the vitamin D receptor (VDR) signaling pathway (AID 743223; active = well fitted inhibition curve with a large enough effect in the signal ratio in the repeat runs, not every such curve was filed as active; the % refers to the signal ratio; also: potency is read from the fitted curve at half-maximal effect). In short, it runs like this: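 Antagonist mode: compound added to VDR-bla cells alongside agonist 1alpha,25-dihydroxyvitamin D3 (3 nM final), incubation 16 h at 37C. Read-out is LiveBLAzer FRET fluorescence, 2 h at room temperature.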
% is scaled to controls: 0 for no effect and ±100 for the full control effect.

Sequence of Bile acid receptor (Homo sapiens) (Q96RI1 whole entry, looked up): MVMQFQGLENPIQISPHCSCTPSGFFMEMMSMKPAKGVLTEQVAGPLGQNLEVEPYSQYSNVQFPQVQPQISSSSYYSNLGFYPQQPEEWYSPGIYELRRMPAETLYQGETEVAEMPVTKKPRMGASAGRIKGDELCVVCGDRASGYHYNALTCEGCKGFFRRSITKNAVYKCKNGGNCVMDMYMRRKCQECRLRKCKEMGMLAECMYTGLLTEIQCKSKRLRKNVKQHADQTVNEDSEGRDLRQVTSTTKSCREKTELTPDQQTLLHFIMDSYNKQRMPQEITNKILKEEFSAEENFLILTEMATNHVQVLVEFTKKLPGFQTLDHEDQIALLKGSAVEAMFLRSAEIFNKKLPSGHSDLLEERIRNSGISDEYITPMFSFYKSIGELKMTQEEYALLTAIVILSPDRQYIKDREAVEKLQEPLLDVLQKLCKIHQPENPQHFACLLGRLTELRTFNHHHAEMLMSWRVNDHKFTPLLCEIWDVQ
Sequence of Vitamin D3 receptor (Homo sapiens) (P11473 whole entry, looked up): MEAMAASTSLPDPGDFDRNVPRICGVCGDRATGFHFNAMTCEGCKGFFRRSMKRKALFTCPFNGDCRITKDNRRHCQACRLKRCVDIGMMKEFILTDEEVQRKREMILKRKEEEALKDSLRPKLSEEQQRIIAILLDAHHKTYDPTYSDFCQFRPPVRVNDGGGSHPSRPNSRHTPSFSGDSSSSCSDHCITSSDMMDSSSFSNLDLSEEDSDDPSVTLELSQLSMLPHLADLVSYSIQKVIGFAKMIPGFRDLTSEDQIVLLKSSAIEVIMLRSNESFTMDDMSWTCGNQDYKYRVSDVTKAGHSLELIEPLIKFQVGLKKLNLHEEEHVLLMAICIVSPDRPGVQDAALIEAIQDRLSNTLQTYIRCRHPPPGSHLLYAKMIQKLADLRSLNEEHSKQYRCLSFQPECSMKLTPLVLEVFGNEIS
Sequence of Peroxisome proliferator-activated receptor delta (Homo sapiens) (Q03181 whole entry, looked up): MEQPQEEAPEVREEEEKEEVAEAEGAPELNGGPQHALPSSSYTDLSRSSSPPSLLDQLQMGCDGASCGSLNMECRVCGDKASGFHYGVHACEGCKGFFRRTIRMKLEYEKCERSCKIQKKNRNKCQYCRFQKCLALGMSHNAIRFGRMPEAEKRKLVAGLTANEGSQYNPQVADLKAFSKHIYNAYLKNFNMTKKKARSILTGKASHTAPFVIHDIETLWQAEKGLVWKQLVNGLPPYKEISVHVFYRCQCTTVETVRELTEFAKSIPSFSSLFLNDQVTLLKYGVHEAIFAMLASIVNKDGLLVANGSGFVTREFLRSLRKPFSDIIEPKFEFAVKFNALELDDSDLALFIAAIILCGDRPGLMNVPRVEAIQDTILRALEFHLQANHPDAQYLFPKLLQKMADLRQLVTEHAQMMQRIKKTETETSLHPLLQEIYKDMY

In the case of `CCC(=O)/C=C/C1C(C)=CCCC1(C)C` (stereo unspecified), the Potency entry in assay [1], in assay [2], in assay [3], in assay [4], in [5] and in assay [6] was “inactive” in each case. The Potency result in [7], in assay [8], in assay [9] and in assay [10] was “inactive” in each case.
On to `OCC(CO)N[C@H]1C[C@](O)(CO)[C@@H](O)[C@H](O)[C@H]1O`, for which the Potency result in assay [1], in assay [2], in assay [3], in assay [4], in assay [5] and in assay [7] was “inactive” in each case. The Potency result in assay [8] and in [9] was “inactive” in each case.
As for `CC(=O)C1=C(C)[C@@H]2C[C@@]3(C1)[C@H](C)CC[C@H]3C2(C)C`, the Potency entry in [1], in assay [2], in assay [3], in assay [4], in [5] and in assay [7] was “inactive” throughout. Moreover, the Potency entry in assay [8], in assay [9] and in assay [10] was “inactive” each time.
Regarding `CCCCOCCOC(=O)c1ccccc1C(=O)OCCOCCCC`, the Potency in assay [1] was 47.9 µM (active) and inactive; in assay [3], 42.7 µM (active) and inactive. For the same compound, the Potency entry in assay [2], in assay [4], in assay [6], in assay [7], in assay [8] and in [9] was “inactive” throughout. The Potency result in [10] is “inactive”.
On to `CCc1cc(C(C)(C)C)c(O)c(C(C)(C)C)c1`, for which the Potency entry in assay [1], in assay [2], in assay [3], in [4], in [5] and in assay [6] was “inactive” throughout. In addition, the Potency result in [7], in assay [8], in [9] and in [10] was “inactive” each time.
On to `CCCCN(CCO)CCCC`, for which the Potency entry in assay [1], in assay [2], in assay [3], in assay [4], in assay [5] and in assay [6] was “inactive” each time. The Potency entry in [7], in assay [8], in assay [9] and in [10] was “inactive” in each case.
Regarding `c1cnc2cc3c(cc2n1)C1CNCC3C1`, the Potency result in assay [1], in [2], in assay [3], in assay [4], in [5] and in [6] was “inactive” each time. Further, the Potency result in assay [7], in [8], in assay [9] and in assay [10] was “inactive” each time.
In the case of `CCOc1ccccc1C(N)=O`, the Potency entry in assay [1], in assay [2], in assay [3], in [4], in [5] and in assay [6] was “inactive” throughout. Moreover, the Potency entry in [7], in assay [8], in assay [9] and in assay [10] was “inactive” each time.
As to `Cc1cc(C(C)(C)C)c(O)c(C(C)(C)C)c1`, the Potency in assay [1] was 43.8 µM (active) and inactive. In addition, the Potency result in assay [2], in assay [3], in assay [4], in assay [5], in assay [6] and in [7] was “inactive” each time. In addition, the Potency result in assay [8] was “inactive”.
Take `C=CS(=O)(=O)O`: the Potency result in assay [1], in assay [2], in assay [3], in [4], in [6] and in [7] was “inactive” in each case. In addition, the Potency entry in assay [8], in assay [9] and in assay [10] was “inactive” throughout.
With `BrC1CCC(Br)C(Br)CCC(Br)C(Br)CCC1Br` (stereo unspecified), the Potency in assay [1] was 26.1 µM (active); in assay [3], 10.4 µM (active); in [6], “inactive and 20.8 µM (active)”. The Potency result in assay [2], in [4], in [7], in assay [8], in [9] and in [10] was “inactive” in each case.
Turning to `Cc1cccc(O)c1C`, the Potency result in assay [1], in [2], in assay [3], in assay [4], in assay [5] and in [6] was “inactive” each time. In addition, the Potency entry in assay [7], in [8], in assay [9] and in assay [10] was “inactive” throughout.
`NC(Cc1ccc(Cl)cc1)C(=O)O` (stereo unspecified): the values for the activity change, negative = cytotoxicity in assay [1] and in assay [8] were 4.79% [at 0.55 µM] (inactive) and 5.76% [at 0.55 µM] (inactive), respectively. The results for the activation in assay [2], in [7] and in [9] were 2.85% [at 0.55 µM] (inactive), 2.17% [at 0.55 µM] (inactive) and 0.21% [at 0.554 µM] (inactive), respectively. Moreover, the viability change, negative = cytotoxic in [3] is 1.71% [at 0.575 µM] (inactive); in [6], 0.639% [at 0.55 µM] (inactive). For the same compound, in assay [4], the ratio activity, negative = inhibition is 5.74% [at 0.575 µM] (inactive). For the same compound, the activity change, negative = inhibition in assay [5] is 10.5% [at 0.55 µM] (inactive); in assay [10], -2.76% [at 0.628 µM] (inactive).
For `CN1C(=O)c2ccc([N+](=O)[O-])cc2C1=O`, the Potency result in [1], in assay [2], in assay [3], in [4], in assay [5] and in assay [6] was “inactive” in each case. The Potency result in assay [7], in assay [8], in assay [9] and in assay [10] was “inactive” throughout.
For the compound `C#CC(C)(CC)OC(=O)c1ccccc1C(=O)O` (stereo unspecified), the Potency entry in [1], in assay [2], in assay [3], in assay [4], in assay [6] and in assay [8] was “inactive” each time. Moreover, the Potency result in assay [9] and in [10] was “inactive” throughout.
`CCc1ccc(C(c2ccc(CC)cc2)C(Cl)Cl)cc1`: the Potency result in assay [1], in assay [2], in assay [3], in [4], in assay [7] and in assay [8] was “inactive” throughout. The Potency entry in assay [9] and in assay [10] was “inactive” in each case.
On to `Cc1occc(=O)c1OC(=O)C(C)C`, for which the Potency entry in assay [1], in [2], in assay [3], in assay [4], in assay [6] and in [8] was “inactive” in each case. The Potency result in assay [9] is “inactive”.
For the compound `COC(c1ccccc1)(c1ccccc1)[C@H](Oc1nc(C)cc(C)n1)C(=O)O`, the Potency result in assay [1], in [2], in [3], in assay [5], in [6] and in assay [7] was “inactive” each time. In addition, the Potency entry in [8], in assay [9] and in assay [10] was “inactive” in each case.
`Cc1cccc2n[nH]nc12`: the Potency result in [1], in assay [2], in [3], in [4], in assay [6] and in [8] was “inactive” throughout. For the same compound, the Potency result in assay [9] and in assay [10] was “inactive” throughout.
Take `Cc1cc(Cc2cc(C)cc(C(C)(C)C)c2O)c(O)c(C(C)(C)C)c1`: the Potency in [1] is 17.5 µM (active) and 15.5 µM (active); in assay [3], 13.9 µM (active) and 15.5 µM (active); in assay [6], 21.9 µM (active). For the same compound, the Potency result in assay [2], in assay [7], in assay [8] and in assay [9] was “inactive” throughout.
For `CCOc1ccc2c(c1)C(C)=CC(C)(C)N2`, the Potency result in assay [1], in assay [2], in assay [3], in assay [6] and in assay [8] was “inactive” each time.
Regarding `CC(C)CCCCCCc1ccc(O)cc1`, the Potency is 35.3 µM (active) in [1]; 39.6 µM (active) and 43.6 µM (active) in assay [3]; 22.3 µM (active) and 49 µM (active) in [8]; 22.3 µM (active) and 43.6 µM (active) in assay [10]. Also, the Potency result in assay [2], in [4] and in assay [9] was “inactive” each time.
